The first assay deals with RAB28. Briefly: pooled miR-30 sensor sort-seq; sequence = guide strand. The note with it: shRNA.
On to TAACAGTCCTTGACATAGGTTC, for which the sensor-assay potency score (higher = more potent) is -0.143.

With TTTGATAATTTGTAATATCATA, the sensor-assay potency score (higher = more potent) is -1.64.

In turn, TAGTTAAGGAGGTCTTCCCGGA yielded a sensor-assay potency score (higher = more potent) of -0.69.

Regarding TTAACAGTCCTTGACATAGGTT, the sensor-assay potency score (higher = more potent) was -0.695.

Sequence TATTGTTCGCATATGCTCCAAA displayed a sensor-assay potency score (higher = more potent) of -0.803.

In turn, ATTTGTAATATCATATACCAAG yielded a sensor-assay potency score (higher = more potent) of -1.51.

In turn, TTTGTTTGTACTGTTTCCCAAA registered a sensor-assay potency score (higher = more potent) of -0.914.

In the case of TTATCCAACATTTTGCCTCCTA, the sensor-assay potency score (higher = more potent) turned out to be 0.54.

For the sequence TTATTGTTCGCATATGCTCCAA, the sensor-assay potency score (higher = more potent) was -0.667.

For TTGAAGGGTAACATTCAAGTTT, the sensor-assay potency score (higher = more potent) was -0.65.

On to TATTTATCCAACATTTTGCCTC, for which the sensor-assay potency score (higher = more potent) was -0.421.

The target in the next assay is RAB3D. The assay is described as above. The note with it: shRNA.
Sequence TTGAACATATAGTCGAAGTTCT registered a sensor-assay potency score (higher = more potent) of 0.33.

TTCTGATCTGCTGCATCCCGTG returned a sensor-assay potency score (higher = more potent) of -1.02.

For TAAGCTAGAAGGCACCACGGAT, the sensor-assay potency score (higher = more potent) is -0.984.

The sequence TTGGAATCCAGAAAGTTCGTGG had a sensor-assay potency score (higher = more potent) of 0.567.

Consider TTGCTGCCTGAGCTGGAGCTGG, for which the sensor-assay potency score (higher = more potent) is -1.52.

On to TTGATGTTCTCCTTGGCACTGG, for which the sensor-assay potency score (higher = more potent) is -0.145.

Turning to TATCAGTAGCAGTTTGAACATA, the sensor-assay potency score (higher = more potent) is -1.09.

In turn, TTCACATTGATGTTCTCCTTGG gave a sensor-assay potency score (higher = more potent) of -0.53.

For the sequence TGAACCATCTTCCACCAGCTTG, the sensor-assay potency score (higher = more potent) was -1.09.

With TTGACCTTGAAATCGATGCCCA, the sensor-assay potency score (higher = more potent) is -0.115.

TATAGTCGAAGTTCTGATCTGC: the sensor-assay potency score (higher = more potent) was 0.851.

On to TAGCAGTTTGAACATATAGTCG, for which the sensor-assay potency score (higher = more potent) is -0.969.

For another assay, the target named is RAB3GAP2. Described as above. To be noted: shRNA.
Sequence TTCTGTGGGATCTTTGACCTTT gave a sensor-assay potency score (higher = more potent) of 0.671.

Regarding TTGACTGACAGACTCATAGAGT, the sensor-assay potency score (higher = more potent) is -0.525.

In turn, TTACAGGCAACACACCATCTTT returned a sensor-assay potency score (higher = more potent) of -1.36.

Take TTTATTCCACTGAACAACGTAC: the sensor-assay potency score (higher = more potent) is -0.27.

TTATTTACTAGTTTAGCTGTTG came in with a sensor-assay potency score (higher = more potent) of 0.0265.

With TAAAACACAATCTTGGAGCCAG, the sensor-assay potency score (higher = more potent) was determined as 0.291.

With TTCAGTGTTTTGAAGGTCCTGG, the sensor-assay potency score (higher = more potent) is -0.334.

TTTGCTGTGAAGCAGAGTCTGA registered a sensor-assay potency score (higher = more potent) of -0.886.

Regarding TTAATTGACTGACAGACTCATA, the sensor-assay potency score (higher = more potent) was -0.923.

The sequence TTCAAGTGTTCTATTGACCTAA came in with a sensor-assay potency score (higher = more potent) of 0.6.

In the case of TATGAGACAATCCTCCAGCTGT, the sensor-assay potency score (higher = more potent) is -0.612.

The next assay concerns the target RABGEF1. The assay is described as above. The note with it: shRNA.
For TTCTTTTCTTCAAACTTGGAGA, the sensor-assay potency score (higher = more potent) was -0.783.

TTAGTTACATTCTAGATCCCAA came in with a sensor-assay potency score (higher = more potent) of 0.187.

In the case of TTCATTAACAGGGACACACAGC, the sensor-assay potency score (higher = more potent) was -0.293.

On to TTCACTGTGGTAACCTTGCGGG, for which the sensor-assay potency score (higher = more potent) is -0.0581.

TTGAATGGCAAGATCTTTCTTC showed a sensor-assay potency score (higher = more potent) of 0.743.

For the origin of these results see the OligoGym collection.
Note: reference of the scale not given here.
